# Hit rate of the full screen: of about 5,500 compounds, about 2,000 (36%) were called active. Another 18% or so got no clear call; they are omitted. This is one part of the list. A number with no mark means an inactive call. Cut-off read from the data, not from the text of the source: active = normalized growth mostly below about 0.91 (no sharp cut-off); inconclusive = no clear call, values can overlap the other calls; inactive = mostly above about 0.92.
# Experiment: chemical genetic growth profiling, strain panel (AID 1159580);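 note: tested at 20 µM; growth read once vehicle control cultures reached saturation at 30 °C; 1 = growth at the plate median or of vehicle wells; lower values mean less growth of the strain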
# Settings: growth OD
compound,measurement,setting,value
C=C/C(C)=C\CC1C(C)(O)CCC2C(C)(C)CCCC21C (stereo unspecified),normalized growth,"S. cerevisiae deletion strains, locus YAL013W, strain DEP1, active compounds read low",0.143 (active)
same,normalized growth,"S. cerevisiae deletion strains, locus YBR021W, strain FUR4, active compounds read low",0.64 (active)
same,normalized growth,"S. cerevisiae deletion strains, locus YBR229C, strain ROT2, active compounds read low",0.316 (active)
same,normalized growth,"S. cerevisiae deletion strains, locus YCL029C, strain bik1, active compounds read low",0.612 (active)
same,normalized growth,"S. cerevisiae deletion strains, locus YDL035C, strain GPR1, active compounds read low",0.139 (active)
same,normalized growth,"S. cerevisiae deletion strains, locus YDL074C, strain BRE1, active compounds read low",0.172 (active)
same,normalized growth,"S. cerevisiae deletion strains, locus YDL101C, strain DUN1, active compounds read low",0.0723 (active)
same,normalized growth,"S. cerevisiae deletion strains, locus YDL134C, strain PPH21, active compounds read low",0.0532 (active)
same,normalized growth,"S. cerevisiae deletion strains, locus YDL185W, strain tfp1, active compounds read low",0.842 (active)
same,normalized growth,"S. cerevisiae deletion strains, locus YDL192W, strain arf1, active compounds read low",0.0743 (active)
same,normalized growth,"S. cerevisiae deletion strains, locus YDR101C, strain arx1, active compounds read low",0.429 (active)
same,normalized growth,"S. cerevisiae deletion strains, locus YDR150W, strain NUM1, active compounds read low",0.289 (active)
same,normalized growth,"S. cerevisiae deletion strains, locus YDR162C, strain NBP2, active compounds read low",0.0609 (active)
same,normalized growth,"S. cerevisiae deletion strains, locus YDR318W, strain mcm21, active compounds read low",0.074 (active)
same,normalized growth,"S. cerevisiae deletion strains, locus YDR388W, active compounds read low",0.121 (active)
same,normalized growth,"S. cerevisiae deletion strains, locus YDR502C, strain sam2, active compounds read low",0.155 (active)
same,normalized growth,"S. cerevisiae deletion strains, locus YEL061C, strain CIN8, active compounds read low",0.154 (active)
same,normalized growth,"S. cerevisiae deletion strains, locus YER110C, active compounds read low",0.118 (active)
same,normalized growth,"S. cerevisiae deletion strains, locus YER155C, strain BEM2, active compounds read low",0.237 (active)
same,normalized growth,"S. cerevisiae deletion strains, locus YER167W, strain BCK2, active compounds read low",0.0638 (active)
same,normalized growth,"S. cerevisiae deletion strains, locus YGL078C, strain dbp3, active compounds read low",0.626 (active)
same,normalized growth,"S. cerevisiae deletion strains, locus YGL086W, strain mad1, active compounds read low",0.105 (active)
same,normalized growth,"S. cerevisiae deletion strains, locus YGL248W, strain PDE1, active compounds read low",0.0559 (active)
same,normalized growth,"S. cerevisiae deletion strains, locus YGR078C, strain PAC10, active compounds read low",0.0661 (active)
same,normalized growth,"S. cerevisiae deletion strains, locus YGR135W, strain pre9, active compounds read low",0.115 (active)
same,normalized growth,"S. cerevisiae deletion strains, locus YGR229C, strain SMI1, active compounds read low",0.0733 (active)
same,normalized growth,"S. cerevisiae deletion strains, locus YGR252W, strain gcn5, active compounds read low",0.255 (active)
same,normalized growth,"S. cerevisiae deletion strains, locus YHR030C, strain SLT2, active compounds read low",0.056 (active)
same,normalized growth,"S. cerevisiae deletion strains, locus YHR079C, strain IRE1 (second series), active compounds read low",0.504 (active)
same,normalized growth,"S. cerevisiae deletion strains, locus YHR094C, strain hxt1, active compounds read low",0.099 (active)
same,normalized growth,"S. cerevisiae deletion strains, locus YHR129C, strain ARP1, active compounds read low",0.159 (active)
same,normalized growth,"S. cerevisiae deletion strains, locus YHR200W, strain rpn10, active compounds read low",0.247 (active)
same,normalized growth,"S. cerevisiae deletion strains, locus YIL066C, strain RNR3, active compounds read low",0.0635 (active)
same,normalized growth,"S. cerevisiae deletion strains, locus YIL073C, strain SPO22, active compounds read low",0.12 (active)
same,normalized growth,"S. cerevisiae deletion strains, locus YIL125W, strain kgd1, active compounds read low",0.128 (active)
same,normalized growth,"S. cerevisiae deletion strains, locus YIR030C, strain dcg1, active compounds read low",0.136 (active)
same,normalized growth,"S. cerevisiae deletion strains, locus YJL095W, strain BCK1, active compounds read low",0.0688 (active)
same,normalized growth,"S. cerevisiae deletion strains, locus YJL134W, strain LCB3, active compounds read low",0.057 (active)
same,normalized growth,"S. cerevisiae deletion strains, locus YJL168C, strain set2, active compounds read low",0.203 (active)
same,normalized growth,"S. cerevisiae deletion strains, locus YJL187C, strain SWE1 (second series), active compounds read low",0.39 (active)
same,normalized growth,"S. cerevisiae deletion strains, locus YJR043C, strain POL32, active compounds read low",0.258 (active)
same,normalized growth,"S. cerevisiae deletion strains, locus YJR075W, strain HOC1, active compounds read low",0.1 (active)
same,normalized growth,"S. cerevisiae deletion strains, locus YKL009W, strain mrt4, active compounds read low",0.833 (active)
same,normalized growth,"S. cerevisiae deletion strains, locus YKL068W, active compounds read low",0.963
same,normalized growth,"S. cerevisiae deletion strains, locus YKL085W, strain MDH1 (second series), active compounds read low",0.0898 (active)
same,normalized growth,"S. cerevisiae deletion strains, locus YKL085W, strain MDH1, active compounds read low",0.0898 (active)
same,normalized growth,"S. cerevisiae deletion strains, locus YKL190W, strain CNB1, active compounds read low",0.0889 (active)
same,normalized growth,"S. cerevisiae deletion strains, locus YKR001C, strain vps1, active compounds read low",0.0677 (active)
same,normalized growth,"S. cerevisiae deletion strains, locus YLR039C, strain RIC1, active compounds read low",0.111 (active)
same,normalized growth,"S. cerevisiae deletion strains, locus YLR058C, strain SHM2, active compounds read low",0.0878 (active)
same,normalized growth,"S. cerevisiae deletion strains, locus YLR102C, strain apc9, active compounds read low",0.186 (active)
same,normalized growth,"S. cerevisiae deletion strains, locus YLR262C, strain YPT6, active compounds read low",0.121 (active)
same,normalized growth,"S. cerevisiae deletion strains, locus YLR268W, strain sec22, active compounds read low",0.0849 (active)
same,normalized growth,"S. cerevisiae deletion strains, locus YLR330W, strain CHS5, active compounds read low",0.057 (active)
same,normalized growth,"S. cerevisiae deletion strains, locus YLR342W, strain FKS1 (second series), active compounds read low",0.0927 (active)
same,normalized growth,"S. cerevisiae deletion strains, locus YLR371W, strain rom2, active compounds read low",0.0695 (active)
same,normalized growth,"S. cerevisiae deletion strains, locus YLR418C, strain cdc73, active compounds read low",0.107 (active)
same,normalized growth,"S. cerevisiae deletion strains, locus YML016C, strain PPZ1, active compounds read low",0.0581 (active)
same,normalized growth,"S. cerevisiae deletion strains, locus YML032C, strain rad52, active compounds read low",0.621 (active)
same,normalized growth,"S. cerevisiae deletion strains, locus YML124C, strain tub3, active compounds read low",0.184 (active)
same,normalized growth,"S. cerevisiae deletion strains, locus YMR078C, strain ctf18, active compounds read low",0.0993 (active)
same,normalized growth,"S. cerevisiae deletion strains, locus YMR223W, strain ubp8, active compounds read low",0.0709 (active)
same,normalized growth,"S. cerevisiae deletion strains, locus YMR263W, strain SAP30, active compounds read low",0.153 (active)
same,normalized growth,"S. cerevisiae deletion strains, locus YMR307W, strain GAS1, active compounds read low",0.127 (active)
same,normalized growth,"S. cerevisiae deletion strains, locus YNL067W, strain RPL9B, active compounds read low",0.421 (active)
same,normalized growth,"S. cerevisiae deletion strains, locus YNL128W, strain TEP1, active compounds read low",0.0735 (active)
same,normalized growth,"S. cerevisiae deletion strains, locus YNL153C, strain GIM3, active compounds read low",0.215 (active)
same,normalized growth,"S. cerevisiae deletion strains, locus YNL233W, strain BNI4, active compounds read low",0.0602 (active)
same,normalized growth,"S. cerevisiae deletion strains, locus YNL250W, strain rad50, active compounds read low",0.894 (active)
same,normalized growth,"S. cerevisiae deletion strains, locus YNL271C, strain bni1, active compounds read low",0.336 (active)
same,normalized growth,"S. cerevisiae deletion strains, locus YNL298W, strain CLA4, active compounds read low",0.611 (active)
same,normalized growth,"S. cerevisiae deletion strains, locus YNL307C, strain MCK1, active compounds read low",0.072 (active)
same,normalized growth,"S. cerevisiae deletion strains, locus YNL322C, strain KRE1, active compounds read low",0.169 (active)
same,normalized growth,"S. cerevisiae deletion strains, locus YNR052C, strain pop2, active compounds read low",0.527 (active)
same,normalized growth,"S. cerevisiae deletion strains, locus YOL006C, strain TOP1, active compounds read low",0.128 (active)
same,normalized growth,"S. cerevisiae deletion strains, locus YOL012C, strain htz1",0.258
same,normalized growth,"S. cerevisiae deletion strains, locus YOL147C, strain pex11, active compounds read low",0.152 (active)
same,normalized growth,"S. cerevisiae deletion strains, locus YOR061W, strain CKA2, active compounds read low",0.05 (active)
same,normalized growth,"S. cerevisiae deletion strains, locus YOR069W, strain VPS5, active compounds read low",0.078 (active)
same,normalized growth,"S. cerevisiae deletion strains, locus YOR136W, strain idh2, active compounds read low",0.101 (active)
same,normalized growth,"S. cerevisiae deletion strains, locus YOR144C, strain elg1, active compounds read low",0.423 (active)
same,normalized growth,"S. cerevisiae deletion strains, locus YOR184W, strain ser1, active compounds read low",0.0788 (active)
same,normalized growth,"S. cerevisiae deletion strains, locus YOR316C, strain cot1, active compounds read low",0.113 (active)
same,normalized growth,"S. cerevisiae deletion strains, locus YPL055C, strain LGE1, active compounds read low",0.201 (active)
same,normalized growth,"S. cerevisiae deletion strains, locus YPL241C, strain CIN2, active compounds read low",0.358 (active)
same,normalized growth,"S. cerevisiae deletion strains, locus YPR119W, strain clb2, active compounds read low",0.079 (active)
same,normalized growth,"S. cerevisiae deletion strains, locus YPR141C, strain kar3, active compounds read low",0.958
same,normalized growth,"S. cerevisiae deletion strains, locus YPR163C, strain tif3, active compounds read low",0.0854 (active)
same,normalized growth,"S. cerevisiae deletion strains, locus YPR167C, strain met16, active compounds read low",0.067 (active)
same,normalized growth,"S. cerevisiae deletion strains, strain wtn01, active compounds read low",0.0803 (active)
same,normalized growth,"S. cerevisiae strains, strain wild type, active compounds read low",0.125 (active)
